We go through 22 molecules from PubChem BioAssay (EPA / NIEHS).

Inconclusive results are not listed. The source made the active and inactive calls. Rule for the calls: active = hit-call score of the fitted dose curve at least 0.9, where 1 is the maximum; inconclusive = response in the unintended direction; inactive = score below 0.9.

Read-out in the first assay: organic anion transporter (SLCO1B1), SLCO1B1 (gene 10599)
The experiment in a line: CLD_SLCO1B1_48hr: CellzDirect (CLD) Gene Expression Assay for organic anion transporter (SLCO1B1) at 48 hours (AID 2283707). The method, boiled down: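 Primary human hepatocytes from two donor preparations dosed daily for two days with multiple concentrations, 0.2% DMSO vehicle. SLCO1B1 mRNA at 48 h by quantitative nuclease protection assay, chemiluminescence; gain-of-signal fitted versus DMSO.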
Turning to `CSC(=O)c1c(C(F)F)nc(C(F)(F)F)c(C(=O)SC)c1CC(C)C`, the molecule was classed as inactive.

Turning to `COCC(C)N(C(=O)CCl)c1c(C)csc1C` (configuration not stated), the result was inactive.

As for `COP(=S)(OC)SCn1nnc2ccccc2c1=O`, the outcome was inactive.

On to `COc1ccc(-c2ccccc2)cc1NNC(=O)OC(C)C`, for which the molecule was called inactive.

As to `COP(=O)(OC)O/C(C)=C/C(=O)N(C)C`, the molecule was classed as inactive.

In the case of `COc1cc(OC)nc(NC(=O)NS(=O)(=O)c2ncccc2OCC(F)(F)F)n1`, the outcome was inactive.

For `OC(c1ccc(Cl)cc1)(c1ccc(Cl)cc1)C(Cl)(Cl)Cl`, the molecule was classed as inactive.

As for `Clc1nc(Cl)nc(Nc2ccccc2Cl)n1`, the molecule was classed as inactive.

`O=C1C2CC=CCC2C(=O)N1SC(Cl)(Cl)Cl` (configuration not stated): the molecule was classed as inactive.

Read-out in a further assay: alkyl and aryl transferase (GSTA2), GSTA2 (gene 2939)
The experiment in a line: CLD_GSTA2_48hr: CellzDirect (CLD) Gene Expression Assay for alkyl and aryl transferase (GSTA2) at 48 hours (AID 2283708).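 Note: active means mRNA induction above DMSO vehicle baseline.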 Summed up: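 Primary human hepatocytes dosed daily for two days (0.2% DMSO vehicle), harvested at 48 h. GSTA2 mRNA induction measured by quantitative nuclease protection assay with chemiluminescent imaging, fitted for gain of signal relative to DMSO.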
As to `CCOP(=O)(OCC)Oc1nc(Cl)c(Cl)cc1Cl`, the result was inactive.

With `COc1cc(Cl)c(OC)cc1Cl`, the molecule was classed as inactive.

Regarding `CC(C)Nc1nc(Cl)nc(NC(C)C)n1`, the molecule was called inactive.

With `CO/N=C(/C1=NOCCO1)c1ccccc1Oc1ncnc(Oc2ccccc2Cl)c1F`, the result was inactive.

Turning to `CC(C)=CC1C(C(=O)OCc2coc(Cc3ccccc3)c2)C1(C)C` (configuration not stated), the molecule was classed as inactive.

With `O=c1n(Cl)c(=O)n(Cl)c(=O)n1Cl`, the molecule was classed as inactive.

For `CCCN(CC)CC1COC2(CCC(C(C)(C)C)CC2)O1` (configuration not stated), the molecule was classed as inactive.

Consider `Nc1cnn(-c2ccccc2)c(=O)c1Cl`, for which the result was inactive.

Consider `CS(=O)(=O)c1cc(C(F)(F)F)ccc1C(=O)c1cnoc1C1CC1`, for which the outcome was inactive.

As to `COC(=O)NC(=S)Nc1ccccc1NC(=S)NC(=O)OC`, the molecule was classed as inactive.

As to `O=C(O)c1c(Cl)ccc2cc(Cl)cnc12`, the outcome was inactive.

As to `N#CN=C1SCCN1Cc1ccc(Cl)nc1`, the molecule was called inactive.

For the molecule `CC(C)C1(C)N=C(c2ncccc2C(=O)O)NC1=O` (configuration not stated), the result was inactive.
